# Results from PubChem BioAssay (Tox21).
# Unmarked numbers belong to inactive results. Inconclusive results are not listed. Where a call stands in place of a potency, no number is given. Activity calls are given as the source filed them. Unless noted, calls follow the shape of the dose curve; as a rule, active = well fitted curve in the direction sought with a large enough effect in the repeat runs; inconclusive = weak or mixed curves; inactive = no such curve, though single readings can be large; an effect the other way counts as inactive or inconclusive.
# What was measured:
# [1] = qHTS assay for small molecule agonists of the p53 signaling pathway - cell viability (AID 651633; calls by dose curve;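 also: p53RE-bla HCT reporter cells with a stable beta-lactamase p53 reporter; series mostly up to about 83 µM; nearly all actives have a fitted effect of over 30% in size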)
# Method in brief: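 p53RE-bla cells, seeded at 4,000 per well and rested 5 h at 37 C/5% CO2, received compounds in DMSO for 16 h at 37 C. CellTiter-Glo was then added, and luminescence was read after 30 min at room temperature to gauge cytotoxicity.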
# [2] = qHTS assay for small molecules that induce genotoxicity in human embryonic kidney cells expressing luciferase-tagged ATAD5 - cell viability (AID 651634; calls by dose curve; also: nearly all actives have a fitted effect of over 25% in size)
# Method in brief: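 Fluorescence from CellTiter-Fluor, reporting protease activity within live cells, served as the viability read-out. HEK293T cells carrying luciferase-tagged ATAD5 had been treated with compound for 15.5 hr at 37C.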
# [3] = qHTS assay for small molecule disruptors of the mitochondrial membrane potential (AID 720635); also: potency is read from the fitted curve at half-maximal effect
# Method in brief: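 HepG2 cells (2,000/well) attached overnight at 37C, then took compound for 1 hr at 37C, 5% CO2. Mito-MPS dye was added for 30 min; fluorescence was read at 490/535 nm (monomers) and 540/590 nm (aggregates).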
# [4] = qHTS assay to test for compound auto fluorescence at 590 nm (red) in HepG2 cells (AID 720674)
# Method in brief: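 Compound auto-fluorescence is scored relative to Rose Bengal sodium, measured at 540/590 nm in live HepG2 cultures after 1 hr compound contact (37 C, 5% CO2).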
# [5] = qHTS assay to test for compound auto fluorescence at 535 nm (green) in HepG2 cells (AID 720675)
# [6] = qHTS assay to test for compound auto fluorescence at 460 nm (blue) in HEK293 cells (AID 720678)
# Method in brief: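 Blue-channel (Ex/Em 405/460 nm) intensity measured in HEK293 cultures after overnight compound exposure at 37C; signal expressed relative to triamterene. Cells plated 2,000 per well in 10% dialyzed FBS medium and allowed 4-5 hr to attach.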
# [7] = qHTS assay to test for compound auto fluorescence at 590 nm (red) in HEK293 cells (AID 720679)
# Method in brief: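 Red-channel autofluorescence (Ex/Em 540/590 nm; Rose Bengal sodium reference) was measured after overnight 37C, 5% CO2 exposure of attached HEK293 cells, 2,000 per well in medium with 10% dialyzed FBS.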
# [8] = qHTS assay to test for compound auto fluorescence at 535 nm (green) in HEK293 cells (AID 720680)
# [9] = qHTS assay to test for compound auto fluorescence at 460 nm (blue) in HEK293 cell free culture (AID 720681)
# Method in brief: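 Test compounds were pinned into cell-free culture medium (DMEM with 10% FBS) and fluorescence was read directly at Ex/Em 405/460 nm. Signals were expressed as fluorescence equivalents of triamterene, with DMSO vehicle as control.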
# [10] = qHTS assay to test for compound auto fluorescence at 535 nm (green) in HEK293 cell free culture (AID 720682)
# Method in brief: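 Each library compound, or DMSO control, is added by pintool to medium alone, comprising DMEM and 10% FBS. Emission at 535 nm following 485 nm excitation is quantified against fluorescein.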
# [11] = qHTS assay to test for compound auto fluorescence at 590 nm (red) in HEK293 cell free culture (AID 720683)
# Method in brief: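 Tox21 10K library compounds were pinned into cell-free DMEM with 10% FBS and fluorescence was read at excitation 540 nm. Activity is expressed as Rose Bengal sodium equivalency.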
# [12] = qHTS assay to test for compound auto fluorescence at 590 nm (red) in HepG2 cell free culture (AID 720684)
# Method in brief: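 Measured in medium alone (MEM containing 10% FBS) following pintool addition of compound; emission at 590 nm with 540 nm excitation, referenced to Rose Bengal sodium.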
# [13] = qHTS assay to test for compound auto fluorescence at 460 nm (blue) in HepG2 cell free culture (AID 720685)
# Method in brief: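 Compound (23 nL) or DMSO pinned into cell-free MEM with 10% FBS; blue fluorescence read at 405/460 nm excitation/emission, expressed as auto-fluorescence equivalency to triamterene.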
# [14] = qHTS assay to test for compound auto fluorescence at 535 nm (green) in HepG2 cell free culture (AID 720686)
# [15] = target: Glucocorticoid receptor (Homo sapiens) (UniProt P04150); test: qHTS assay to identify small molecule agonists of the glucocorticoid receptor (GR) signaling pathway (AID 720691; active = well fitted activation curve with a large enough effect in the signal ratio in the repeat runs, not every such curve was filed as active; the % refers to the signal ratio)
# Method in brief: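 Fluorescence intensity from LiveBLAzer B/G FRET substrate (2 h, room temperature) reports beta-lactamase expression driven by the glucocorticoid response element in GR-bla HeLa cells after 18 h compound exposure at 37 C.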
# [16] = qHTS assay for small molecules that induce genotoxicity in human embryonic kidney cells expressing luciferase-tagged ATAD5 (AID 651632); also: nearly all actives have a fitted effect of over 15% in size
# Method in brief: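 ATAD5-luc HEK293T, 2,000 cells/well; cpd or DMSO pin-transferred; 16 hr, 37C/5% CO2; Amplite 30 min RT; luminescence.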
# [17] = qHTS assay to test for compound auto fluorescence at 460 nm (blue) in HepG2 cells (AID 720687)
# Method in brief: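 Cells (2,000/well in MEM with 10% FBS) attached overnight at 37 C, then were exposed to compound or DMSO for 1 hr at 37 C, 5% CO2. Fluorescence read at Ex/Em 405/460 nm, expressed as triamterene-equivalent signal.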
# [18] = target: Glucocorticoid receptor (Homo sapiens) (UniProt P04150); test: qHTS assay to identify small molecule antagonists of the glucocorticoid receptor (GR) signaling pathway (AID 720692; active = well fitted inhibition curve with a large enough effect in the signal ratio in the repeat runs, not every such curve was filed as active; the % refers to the signal ratio; also: potency is read from the fitted curve at half-maximal effect)
# Method in brief: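 HeLa GR-bla cells; cmpd + dex 5 nM final, 18 h 37 C; LiveBLAzer B/G FRET substrate 2 h RT; fluorescence intensity read. Antagonist mode, qHTS.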
# [19] = qHTS assay for small molecule disruptors of the mitochondrial membrane potential - cell viability (AID 720634; calls by dose curve;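 also: human HepG2 liver cancer cells; series mostly up to about 83 µM; nearly all actives have a fitted effect of over 20% in size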)
# Method in brief: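 Cells: HepG2, 2,000/well, attached overnight. Compound 1 hr, 37 C/5% CO2. +m-MPI dye, +CellTiter-Glo 30 min RT. Readout: luminescence (ATP).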
# Chain of Glucocorticoid receptor (Homo sapiens) (P04150 whole entry, looked up): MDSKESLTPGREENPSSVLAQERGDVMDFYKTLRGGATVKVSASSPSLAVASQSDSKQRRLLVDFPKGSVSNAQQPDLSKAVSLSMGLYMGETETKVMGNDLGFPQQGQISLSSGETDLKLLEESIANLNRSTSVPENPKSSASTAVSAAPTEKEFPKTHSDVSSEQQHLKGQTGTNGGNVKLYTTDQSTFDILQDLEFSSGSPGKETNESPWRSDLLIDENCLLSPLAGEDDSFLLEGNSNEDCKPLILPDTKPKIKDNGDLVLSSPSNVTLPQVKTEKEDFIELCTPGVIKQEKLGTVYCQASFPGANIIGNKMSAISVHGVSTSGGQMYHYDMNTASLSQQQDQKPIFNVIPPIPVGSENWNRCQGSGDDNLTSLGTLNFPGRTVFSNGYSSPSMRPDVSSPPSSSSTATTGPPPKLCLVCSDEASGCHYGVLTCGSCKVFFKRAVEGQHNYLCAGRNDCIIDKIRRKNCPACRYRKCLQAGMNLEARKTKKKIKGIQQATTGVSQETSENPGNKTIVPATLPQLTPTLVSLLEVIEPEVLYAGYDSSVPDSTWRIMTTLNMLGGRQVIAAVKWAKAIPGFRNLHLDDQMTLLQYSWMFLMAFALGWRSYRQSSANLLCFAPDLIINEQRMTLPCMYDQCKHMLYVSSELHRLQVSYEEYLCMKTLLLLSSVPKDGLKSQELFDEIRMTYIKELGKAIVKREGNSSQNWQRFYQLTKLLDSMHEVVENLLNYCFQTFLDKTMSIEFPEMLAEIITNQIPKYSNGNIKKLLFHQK
structure (smiles),measurement,setting,value
NC(=O)Nc1ccc(Cl)cc1,Potency,[1],inactive
same,Potency,[2],inactive
same,Potency,[3],inactive
same,outcome,[4],inactive
same,outcome,[5],inactive
same,Potency,[6],inactive
same,outcome,[7],inactive
same,outcome,[8],inactive
same,Potency,[9],inactive
same,outcome,[10],inactive
same,outcome,[11],inactive
same,outcome,[12],inactive
same,Potency,[13],inactive
same,outcome,[14],inactive
same,Potency,[15],inactive
Cc1ccc(S(=O)(=O)NC2CCCCC2)cc1,Potency,[16],inactive
same,Potency,[3],21.5 µM (active)
same,outcome,[5],inactive
same,Potency,[6],inactive
same,outcome,[7],inactive
same,outcome,[8],inactive
same,Potency,[9],inactive
same,outcome,[10],inactive
same,outcome,[11],inactive
same,outcome,[12],inactive
same,Potency,[13],inactive
same,outcome,[14],inactive
same,Potency,[17],inactive
same,Potency,[15],inactive
same,Potency,[18],inactive
Nc1ccc(C(=O)OCCCOC(=O)c2ccc(N)cc2)cc1,Potency,[1],inactive
same,Potency,[19],inactive
same,Potency,[3],27.3 µM (active)
same,outcome,[4],inactive
same,outcome,[5],inactive
same,Potency,[6],inactive
same,outcome,[7],inactive
same,Potency,[9],inactive
same,outcome,[10],inactive
same,outcome,[11],inactive
same,outcome,[12],inactive
same,Potency,[13],inactive
same,outcome,[14],inactive
same,Potency,[15],inactive
O=C(NCCCN1CCOCC1)c1ccc(Cl)cc1,Potency,[1],inactive
same,Potency,[2],inactive
same,Potency,[19],inactive
same,outcome,[4],inactive
same,outcome,[5],inactive
same,Potency,[6],inactive
same,outcome,[7],inactive
same,outcome,[8],inactive
same,Potency,[9],inactive
same,outcome,[10],inactive
same,outcome,[11],inactive
same,outcome,[12],inactive
same,Potency,[13],inactive
same,outcome,[14],inactive
same,Potency,[15],inactive
same,Potency,[18],inactive
ON(Cc1ccccc1)Cc1ccccc1,Potency,[1],inactive
same,Potency,[2],inactive
same,Potency,[19],inactive
same,Potency,[3],inactive
same,outcome,[4],inactive
same,outcome,[5],inactive
same,Potency,[6],inactive
same,outcome,[7],inactive
same,outcome,[8],inactive
same,Potency,[9],inactive
same,outcome,[10],inactive
same,outcome,[11],inactive
same,outcome,[12],inactive
same,Potency,[13],inactive
same,outcome,[14],inactive
same,Potency,[17],inactive
Nc1nccs1,Potency,[1],inactive
same,Potency,[2],inactive
same,Potency,[19],inactive
same,Potency,[3],inactive
same,outcome,[4],inactive
same,outcome,[5],inactive
same,Potency,[6],inactive
same,outcome,[7],inactive
same,outcome,[8],inactive
same,Potency,[9],inactive
same,outcome,[10],inactive
same,outcome,[11],inactive
same,outcome,[12],inactive
same,Potency,[13],inactive
same,outcome,[14],inactive
same,Potency,[17],inactive
same,Potency,[18],inactive
O=C(CCCN1CCN(c2ccc(F)cc2)CC1)NC1c2ccccc2CSc2ccccc21 (centres undefined),Potency,[16],inactive
same,Potency,[19],inactive
same,outcome,[4],inactive
same,outcome,[5],inactive
same,Potency,[6],inactive
same,outcome,[7],inactive
same,outcome,[8],inactive
same,Potency,[9],inactive
same,outcome,[10],inactive
same,outcome,[11],inactive
same,outcome,[12],inactive
same,Potency,[13],inactive
same,outcome,[14],inactive
same,Potency,[17],inactive
same,Potency,[15],inactive
same,Potency,[18],inactive
c1cc[c]([Bi]([c]2ccccc2)[c]2ccccc2)cc1,Potency,[2],inactive
same,Potency,[3],24.3 µM (active)
same,outcome,[4],inactive
same,outcome,[5],inactive
same,Potency,[6],inactive
same,outcome,[7],inactive
same,Potency,[9],inactive
same,outcome,[10],inactive
same,outcome,[11],inactive
same,outcome,[12],inactive
same,Potency,[13],inactive
same,outcome,[14],inactive
same,Potency,[17],inactive
same,Potency,[15],inactive
same,Potency,[18],19.5 µM (active)
C(=C\c1ccccc1)/CN1CCN(C(c2ccccc2)c2ccccc2)CC1,Potency,[1],inactive
same,Potency,[2],inactive
same,Potency,[19],inactive
same,Potency,[3],inactive
same,"fluorescence, % of fluorescein control",[5],0.0028% [at 18.6 µM]
same,"fluorescence, % of triamterene",[6],0.048% [at 18.6 µM]
same,"fluorescence, % of fluorescent control",[7],0.417% [at 18.6 µM]
same,"fluorescence, % of fluorescein",[8],0.011% [at 18.6 µM]
same,"fluorescence, % of fluorescent control",[9],0.0548% [at 18.6 µM]
same,activity change,[10],-0.0228% [at 18.6 µM]
same,"fluorescence, % of fluorescent control",[11],-0.0283% [at 18.6 µM]
same,"fluorescence, % of Rose Bengal",[12],-0.312% [at 18.6 µM]
same,"fluorescence, % of fluorescent control",[13],0.108% [at 18.6 µM]
same,"fluorescence, % of fluorescein control",[14],0.012% [at 18.6 µM]
same,"fluorescence, % of fluorescent control",[17],0.0775% [at 18.6 µM]
O=C(C(=O)c1ccccc1)c1ccccc1,Potency,[1],inactive
same,Potency,[2],inactive
same,Potency,[19],inactive
same,outcome,[4],inactive
same,outcome,[5],inactive
same,Potency,[6],inactive
same,outcome,[7],inactive
same,outcome,[8],inactive
same,Potency,[9],inactive
same,outcome,[10],inactive
same,outcome,[11],inactive
same,Potency,[13],inactive
same,outcome,[14],inactive
same,Potency,[17],inactive
same,Potency,[18],inactive
